The campaign covered roughly 310,000 compounds. About 14,000 (4.5%) showed an effect of 50% or more. The effect is printed as a negative number. The full list was thinned out, with strong results kept by preference.
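Note: peak tail current of the secondary pulse compared with the same well before compound.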

In this assay the target is human ether-à-go-go-related gene (hERG) potassium channel (human, UniProt Q12809). As to the kind of experiment: primary screen, population patch clamp on CHO cells stably expressing hERG; higher = less effect of the substance.
Chain of human ether-à-go-go-related gene (hERG) potassium channel (Q12809 whole entry, looked up): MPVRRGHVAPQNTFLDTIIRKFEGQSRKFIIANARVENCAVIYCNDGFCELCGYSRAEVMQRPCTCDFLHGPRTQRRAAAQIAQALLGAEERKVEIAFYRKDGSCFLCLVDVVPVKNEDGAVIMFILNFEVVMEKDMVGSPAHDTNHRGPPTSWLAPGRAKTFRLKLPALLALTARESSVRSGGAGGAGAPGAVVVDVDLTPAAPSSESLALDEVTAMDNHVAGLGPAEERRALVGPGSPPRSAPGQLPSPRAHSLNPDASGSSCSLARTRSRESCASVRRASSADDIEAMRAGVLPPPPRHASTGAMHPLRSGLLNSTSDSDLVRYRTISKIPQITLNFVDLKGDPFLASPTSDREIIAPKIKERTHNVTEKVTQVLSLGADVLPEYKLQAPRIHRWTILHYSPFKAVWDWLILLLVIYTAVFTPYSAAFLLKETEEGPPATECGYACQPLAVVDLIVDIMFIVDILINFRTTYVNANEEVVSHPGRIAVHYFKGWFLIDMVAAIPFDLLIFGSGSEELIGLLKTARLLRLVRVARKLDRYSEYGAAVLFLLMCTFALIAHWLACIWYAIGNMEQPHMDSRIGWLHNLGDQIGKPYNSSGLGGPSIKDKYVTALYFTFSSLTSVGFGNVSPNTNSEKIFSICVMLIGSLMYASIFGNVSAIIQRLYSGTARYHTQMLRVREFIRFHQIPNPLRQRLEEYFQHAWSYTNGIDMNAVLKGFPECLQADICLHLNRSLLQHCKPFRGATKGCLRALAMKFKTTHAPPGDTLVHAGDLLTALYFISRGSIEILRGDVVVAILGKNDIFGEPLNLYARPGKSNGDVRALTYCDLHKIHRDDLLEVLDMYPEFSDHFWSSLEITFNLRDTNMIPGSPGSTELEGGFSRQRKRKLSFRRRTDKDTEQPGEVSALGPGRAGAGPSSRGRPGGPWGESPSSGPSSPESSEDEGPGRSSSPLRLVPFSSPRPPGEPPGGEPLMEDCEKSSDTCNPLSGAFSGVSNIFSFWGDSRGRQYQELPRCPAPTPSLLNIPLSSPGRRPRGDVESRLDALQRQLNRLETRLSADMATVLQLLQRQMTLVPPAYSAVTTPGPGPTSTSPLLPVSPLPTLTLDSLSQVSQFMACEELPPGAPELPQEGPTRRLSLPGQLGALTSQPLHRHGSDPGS
Consider `Cc1ccc2c(c1)C(C)CC(C)(C)N2C(=O)CN1CCN(C)CC1.O=C(O)C(=O)O` (stereo not shown), for which the “hERG current change (%, negative = inhibition) at 10uM” value is -23.6%.
With `O=[N+]([O-])c1ccc(Sc2cc[n+]([O-])c3ccccc23)c([N+](=O)[O-])c1`, the “hERG current change (%, negative = inhibition) at 10uM” value is given as -65.3%.
With `Cn1c(SCC(=O)N/N=C/C=C/c2ccco2)nc2ccccc21`, the “hERG current change (%, negative = inhibition) at 10uM” value is listed as -42.9%.
The result for `CCN1CCN(Cc2ccc(OCc3ccccc3)c(OC)c2)CC1` reads -17.7%; that for `COCCNC(=O)Cc1cn(C)c2ccccc12`, 4.15%.
As for `COc1ccc(CNC(=O)CSc2n[nH]c(N)n2)cc1`, the “hERG current change (%, negative = inhibition) at 10uM” value is listed as 20.1%.
The result for `CC(C)c1ccc(OCC(=O)N(Cc2ccco2)C2CCS(=O)(=O)C2)cc1` (stereo not shown) reads -79.4%; that for `CN(C)c1ccc(/C=C/c2cccc[n+]2[O-])cc1`, 19.7%.
The result for `CCOCC(=O)N1CCN(c2ccc([N+](=O)[O-])cc2)CC1` reads -71.8%; that for `CCN(CC)C(=O)C1CCCN(C(=O)Nc2ccc(NC(=O)N3CCCC(C(=O)N(CC)CC)C3)cc2)C1` (stereo not shown), -11.5%.
With `Cc1nc(N2CCN(Cc3ccccc3)CC2)nc2c1C(=O)CC(C)C2` (stereo not shown), the “hERG current change (%, negative = inhibition) at 10uM” value turned out to be -5.32%.
The result for `Brc1cccc(OCCN2CCc3ccccc3C2)c1.Cl` reads -5.84%.
The result for `CCN1CCN(C(=O)c2ccc(Cl)c(S(=O)(=O)N3CCCCCC3)c2)CC1.Cl` reads -60.9%; that for `COc1ccc(CCNCC(=O)Nc2ccc(OC(F)F)cc2)cc1`, -75.8%; that for `Cc1cc(=O)oc(C)c1C(=O)NCCCN1CCN(c2ccccc2F)CC1`, -40.4%.
The result for `CCOc1cc2c(cc1OCC)-n1cccc1C(c1ccc(OC(F)F)cc1)NC2.Cl` (stereo not shown) reads -65.3%; that for `COc1ccc(OCCN2CCN(C(=O)c3ccc(OC)cc3)CC2)cc1`, -87.2%.
With `N#Cc1ccc(-c2ccc(OCC(O)CN3CCOCC3)cc2)cc1` (stereo not shown), the “hERG current change (%, negative = inhibition) at 10uM” value is on record as -18.4%.
The result for `COc1ccc(S(=O)(=O)CCC(=O)Nc2c(C)cccc2C)cc1` reads 23%; that for `Cc1cccc(NC(=S)NC2CC3CCC(C2)N3Cc2ccco2)c1` (stereo not shown), -43.5%.
Turning to `COc1cc(/C=C(\C#N)c2nn(CCO)c(N)c2C#N)cc(OC)c1OC`, the “hERG current change (%, negative = inhibition) at 10uM” value is 12.5%.
The result for `c1ccc(-c2nc(CSc3nnc(-c4cccs4)o3)cs2)cc1` reads -9.61%; that for `COc1ccc(S(=O)(=O)N2CCCC(C(=O)N3CCOCC3)C2)cc1Cl` (stereo not shown), -14%; that for `CN1C(=O)CN=C(c2ccc(Cl)cc2)c2cc(Cl)ccc21`, -33.8%.
The result for `Nc1cc[n+](CC(=O)c2ccc3c(c2)OCCO3)cc1.[Br-]` reads -0.154%.
The result for `CCn1c(SCC(=O)N=Nc2c(O)[nH]c3ccccc23)nc2ccccc21` reads -11.9%; that for `c1ccc(C(c2ccccc2)c2noc(CN3CCC(c4ccncc4)CC3)n2)cc1`, -32.7%; that for `O=C(Nc1ccccc1)N1CCC(c2nc(-c3ccc(S(=O)(=O)N4CCOCC4)cc3)no2)CC1`, -4.94%.
In the case of `COc1cccc(OC)c1C(=O)Nc1c(C(=O)N2CCN(C)CC2)oc2ccccc12`, the “hERG current change (%, negative = inhibition) at 10uM” value is -29.1%.
Turning to `COc1ccc(OCC(N)=O)cc1`, the “hERG current change (%, negative = inhibition) at 10uM” value is 8.9%.
In the case of `CCOC(=O)C1CCN(C(=O)Cn2nc(C)n3nc(-c4ccc(CC)cc4)cc3c2=O)CC1`, the “hERG current change (%, negative = inhibition) at 10uM” value is 5.33%.
As for `Cc1ccc(NC(=O)CSc2nc(N)cc(N)n2)cc1S(=O)(=O)N1CCOCC1`, the “hERG current change (%, negative = inhibition) at 10uM” value is given as 7.71%.
For the compound `Cc1ccc(NC(=O)c2sc3ncn(CC(=O)N4CCN(c5ccccn5)CC4)c(=O)c3c2C)cc1Cl`, the “hERG current change (%, negative = inhibition) at 10uM” value is -7.77%.
In the case of `C/C(=C\c1ccccc1)CN1CCN(C)CC1`, the “hERG current change (%, negative = inhibition) at 10uM” value was determined as 16.2%.
The result for `O=C1CN(c2nnnn2-c2ccccc2)CCN1` reads -6.89%; that for `COc1ccc2nc(N3CCN(C(=O)C4COc5ccccc5O4)CC3)sc2c1` (stereo not shown), -61.2%.
For the compound `Cc1cc(C)nc(/N=C(\N)N(Cc2ccccc2)Cc2ccccc2)n1`, the “hERG current change (%, negative = inhibition) at 10uM” value was -70.6%.
The result for `Cc1ccc(-n2c(C)nnc2SCC(=O)N(C)C2CCS(=O)(=O)C2)cc1` (stereo not shown) reads 12.9%; that for `Cc1ccc(NC(=O)c2cc([N+](=O)[O-])ccc2N2CCOCC2)cc1S(=O)(=O)N1CCOCC1`, -46%; that for `CCC(C)NCCCCOc1ccc(Cl)cc1C.O=C(O)C(=O)O` (stereo not shown), -58.6%.
The result for `OCC1(CO)COC(CCc2ccccc2)=N1` reads 16.1%; that for `CCOc1ccccc1N1CCN(CC(O)COc2ccc3c(C)cc(=O)oc3c2)CC1` (stereo not shown), -53.1%; that for `O=C(NC1CCCC1)C(=O)N(Cc1cccnc1)C(C(=O)NC1CCCC1)c1ccco1` (stereo not shown), 19.6%.
For the compound `Cc1cccc(C(C)(C)C)c1OCCOCCN1CCCC1`, the “hERG current change (%, negative = inhibition) at 10uM” value was -20.6%.
In the case of `CCOC(=O)C1(CCOc2ccccc2)CCN(Cc2ccc(C#CCCO)cc2)CC1`, the “hERG current change (%, negative = inhibition) at 10uM” value is on record as -53.3%.
For `OC(CN1CCN(c2ccc(C(F)(F)F)cn2)CC1)c1ccccc1` (stereo not shown), the “hERG current change (%, negative = inhibition) at 10uM” value is given as -26.5%.
The result for `COC(=O)N/N=C(\C)c1ccc(Br)cc1` reads 11.6%.
The result for `CC1CC(C)CN(C(=O)/C(=C\c2ccccc2)c2ccccc2)C1` (stereo not shown) reads -27.4%; that for `COc1ccc(/C=C(/NC(=O)c2ccccc2)C(=O)NCc2ccncc2)cc1`, -44.5%.
The result for `N#Cc1ccc(CN2C(=O)NC3(CCCCCC3)C2=O)cc1` reads -32.2%; that for `Br.COc1cccc(C(=O)CSc2nccn2C)c1`, 24.2%; that for `Cc1nnc(-c2cnn(-c3ccccc3)c2N)n1Cc1ccccc1`, -1.94%.
Turning to `Cc1ccc(C2CC(c3cccc(Br)c3)Nc3nnnn32)cc1` (stereo not shown), the “hERG current change (%, negative = inhibition) at 10uM” value turned out to be -7.07%.
For `CCOC(=O)NC(=O)COC(=O)c1ccc(O)cc1`, the “hERG current change (%, negative = inhibition) at 10uM” value is -6.29%.
Consider `Cn1cc(CN2CCC(CO)CC2)c(-c2ccc(Oc3ccccc3)cc2)n1`, for which the “hERG current change (%, negative = inhibition) at 10uM” value is on record as -67.5%.
Turning to `Cc1cc(C)nc(SC2CCOC2=O)n1` (stereo not shown), the “hERG current change (%, negative = inhibition) at 10uM” value is on record as 0.669%.
The result for `C/C(=N\NC(=O)C(C)Sc1ccccc1)c1ccc([N+](=O)[O-])cc1` (stereo not shown) reads -3.27%.
The result for `CC(=O)NS(=O)(=O)c1ccc(N/C(N)=N/c2nc(C)cc(C)n2)cc1` reads 13.3%.
